Structures are written as SMILES. Results filed as inconclusive are left out. Activity calls are given as the source filed them. Unless noted, calls come from the whole dose curve; as a rule, active = well fitted curve in the direction sought with a large enough effect; inconclusive = small, poorly fitted or top-dose-only effect, or another doubt; inactive = no such curve, though single readings can be large; an effect the other way counts as inactive or inconclusive.

For 48 compounds, outcome and Potency results are on record in PubChem BioAssay (NCATS).

Assay [1] can be described thus: MultiTox-Fluor Cytotoxicity Assay - LYMP1-001 - Dead Cells (AID 946).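 Note: cells exposed to compound for 16 h.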 The settings on record: LYMP1-001 lymphoblastoid cells, dead-cell protease fluorescence; series mostly up to 92.2 µM. The essentials:
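Seed 2500 LYMP1-001 cells/well, incubate 5 hr at 37 C; add compound, 16 hr at 37 C; add MultiTox-Fluor reagent, 60 min RT; read dead-cell fluorescence Ex/Em=485/520. Normalize to DMSO and 15 uM tetraoctylammonium bromide.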

Assay [2] in a line: MultiTox-Fluor Cytotoxicity Assay - LYMP1-001 - Live Cells (AID 947). The conditions noted are these: LYMP1-001 lymphoblastoid cells, live-cell protease fluorescence viability; series mostly up to 92.2 µM.
A short description of assay [3]: Cell Viability - LYMP1-002 - Assay at 16 hr (AID 948). The conditions noted are these: LYMP1-002 lymphoblastoid cell viability; series mostly up to 92.2 µM. The essentials: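 LYMP1-002 human lymphoblastoid cells, 2500/well; 5 hr 37 C; cpd 16 hr 37 C; CellTiter-Glo 30 min RT; luminescence (ATP). Concentration-response, Hill-fit AC50. Pos ctrl tetraoctylammonium bromide.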

Assay [4] is described as follows: MultiTox-Fluor Cytotoxicity Assay - LYMP1-002 - Live Cells (AID 955).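 Note: cells exposed to compound for 16 hours.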 The conditions noted are these: LYMP1-002 lymphoblastoid live-cell protease fluorescence viability; series mostly up to 46.1 µM. The essentials:
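LYMP1-002 lymphoblastoid cells; 2500 cells/well; 16 hr compound exposure, 37 C; MultiTox-Fluor reagent 60 min RT; live-cell fluorescence Ex/Em=405/510; qHTS concentration-response, Hill-equation AC50; tetraoctylammonium bromide positive control.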

Assay [5] can be described thus: MultiTox-Fluor Cytotoxicity Assay - LYMP1-002 - Dead Cells (AID 960).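 Note: cells exposed to compound for 16 h at 37 °C; nearly all actives have a fitted effect of over 60% in size.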 The conditions noted are these: LYMP1-002 lymphoblastoid cells, dead-cell protease fluorescence; series mostly up to 46.1 µM. The essentials: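 Readout: fluorescence at 485/520 from cell-impermeant bis-AAF-R110 cleaved by proteases leaking from damaged cells. LYMP1-002 lymphoblastoid line, 16 hr compound treatment at 37 C, concentration-response in qHTS format; Hill-equation AC50 values.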

Assay [6] can be described thus: MultiTox-Fluor Cytotoxicity Assay - LYMP1-003 - Dead Cells (AID 961).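 Note: cells exposed to compound for 16 h at 37 °C; nearly all actives have a fitted effect of over 70% in size.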 The settings on record: LYMP1-003 lymphoblastoid cells, dead-cell protease fluorescence; series mostly up to 92.2 µM. The essentials: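 LYMP1-003 lymphoblastoid, 2500 cells/well, 5 hr settle then 16 hr cpd at 37 C; MultiTox-Fluor reagent 60 min RT; Ex/Em 485/520 dead-cell signal; norm. DMSO = 0%, 15 uM tetraoctylammonium bromide = 100%; Hill AC50.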

Assay [7] can be described thus: MultiTox-Fluor Cytotoxicity Assay - LYMP1-003 - Live Cells (AID 962).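 Note: cells exposed to compound for 16 hours at 37 °C; cytotoxic hits lower the live-cell protease signal.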 The settings on record: LYMP1-003 lymphoblastoid cells, MultiTox-Fluor live-cell protease fluorescence; series mostly up to 92.2 µM. The essentials:
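Readout: live-cell fluorescence (Ex/Em=405/510) from GF-AFC cleavage after 60 min MultiTox-Fluor reagent at room temperature. Lymphoblastoid LYMP1-003 cells, 16 hr compound treatment, 37 C. Concentration-response fitted to standard Hill equation for AC50.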

Assay [8] can be described thus: Cell Viability - LYMP1-003 - Assay at 24 hr (AID 963). The conditions noted are these: LYMP1-003 lymphoblastoid cell viability; series mostly up to 92.2 µM. The essentials:
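CellTiter-Glo luminescence (intracellular ATP) read after 24 hr, 37 C compound exposure of 2500 LYMP1-003 human lymphoblastoid cells/well in complete medium; qHTS concentration series; AC50 via standard Hill equation.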

Assay [9] has as its target Pyruvate kinase PKM (Homo sapiens) (UniProt P14618). Put plainly: qHTS Assay for Activators of Human Muscle Pyruvate Kinase (AID 954; active = well fitted curve in the direction sought with a large enough effect, not every such curve was filed as active). The settings on record: purified human muscle pyruvate kinase, luciferase-coupled luminescence, 1 h; series mostly up to 57.5 µM. The essentials: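 PKM2, human, >95% pure, 0.1 nM; PEP 0.5 mM (Km), ADP 0.1 mM; 50 mM imidazole pH 7.2, 50 mM KCl, 0.01% Tween 20, 0.05% BSA; 1 h RT; luciferase luminescence readout.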

For assay [10], the target named is Alpha-galactosidase (Coffea arabica) (UniProt Q42656). Kind of assay: Counterscreen for Glucocerebrosidase Inhibitors: qHTS Assay for Coffee Bean alpha-Galactosidase at pH 4.5 (AID 957). The conditions noted are these: purified coffee bean alpha-galactosidase, fluorogenic substrate; series mostly up to 76.9 µM. The essentials:
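Fluorogenic read-out: 4-methylumbelliferone at Ex 365/Em 440 nm after NaOH/glycine stop (pH 10). Enzyme 2 nM, 4-MU-alpha-galactoside 80 uM, citrate buffer pH 4.5, 20 min RT; normalized to no-enzyme and enzyme controls.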

Chain of Pyruvate kinase PKM (Homo sapiens) (P14618 whole entry, looked up): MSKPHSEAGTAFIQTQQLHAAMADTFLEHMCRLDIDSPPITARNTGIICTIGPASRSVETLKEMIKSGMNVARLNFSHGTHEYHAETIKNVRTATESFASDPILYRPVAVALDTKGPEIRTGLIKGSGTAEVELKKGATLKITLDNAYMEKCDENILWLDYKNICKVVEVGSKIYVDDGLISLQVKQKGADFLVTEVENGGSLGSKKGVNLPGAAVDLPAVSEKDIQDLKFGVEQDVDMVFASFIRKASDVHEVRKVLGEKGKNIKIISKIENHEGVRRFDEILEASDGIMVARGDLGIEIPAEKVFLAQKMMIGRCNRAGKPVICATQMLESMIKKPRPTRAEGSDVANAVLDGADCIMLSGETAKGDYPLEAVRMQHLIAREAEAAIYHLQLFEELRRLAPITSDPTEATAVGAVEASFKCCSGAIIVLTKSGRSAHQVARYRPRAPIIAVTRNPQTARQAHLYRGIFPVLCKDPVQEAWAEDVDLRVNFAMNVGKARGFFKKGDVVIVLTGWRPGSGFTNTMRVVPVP
Chain of Alpha-galactosidase (Coffea arabica) (Q42656 whole entry, looked up): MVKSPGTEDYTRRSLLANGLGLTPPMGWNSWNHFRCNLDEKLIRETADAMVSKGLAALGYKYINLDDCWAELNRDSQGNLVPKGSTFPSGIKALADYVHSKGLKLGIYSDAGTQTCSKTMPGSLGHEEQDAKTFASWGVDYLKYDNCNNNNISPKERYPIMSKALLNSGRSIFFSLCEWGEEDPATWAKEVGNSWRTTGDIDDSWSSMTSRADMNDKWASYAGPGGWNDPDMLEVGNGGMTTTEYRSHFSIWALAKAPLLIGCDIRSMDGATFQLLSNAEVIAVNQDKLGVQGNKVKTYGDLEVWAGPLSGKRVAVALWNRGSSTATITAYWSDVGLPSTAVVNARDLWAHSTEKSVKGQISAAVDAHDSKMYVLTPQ

As to `C1CCC(NC2CCCCC2)CC1`, the compound was called inactive in assay [1] and in [5]. Moreover, the Potency entry in assay [2], in assay [3], in assay [4], in assay [6], in assay [7] and in assay [8] was “inactive” in each case.
For the compound `Nc1ccc(Sc2ccc(N)cc2)cc1`, the result in assay [1] and in [5] was inactive. In addition, the Potency result in assay [2], in [3], in assay [4], in [6], in assay [7] and in assay [8] was “inactive” in each case.
In the case of `CN[C@@H]1C[C@@H](c2ccc(Cl)c(Cl)c2)c2ccccc21`, the call in [9] and in [10] was inactive.
For `CCOCCOC(C)=O`, in assay [1], the result was inactive. For the same compound, the Potency result in assay [2], in assay [3], in assay [4], in assay [6], in assay [7] and in assay [8] was “inactive” throughout.
As for `C[C@]12N[C@H](Cc3ccccc31)c1ccccc12`, the compound was classed as inactive in assay [9] and in [10].
With `Nc1ccc(Cl)cc1N`, the call in assay [1] and in assay [5] was inactive. Further, the Potency result in [2], in assay [3], in assay [4], in [6], in assay [7] and in [8] was “inactive” each time.
Take `O=S(=O)(c1ccc(Cl)cc1)c1ccc(Cl)cc1`: the result in assay [1] and in assay [5] was inactive. Further, the Potency entry in assay [2], in [3], in assay [4], in assay [6], in assay [7] and in assay [8] was “inactive” in each case.
For `O=[N+]([O-])c1c(Cl)c(Cl)cc(Cl)c1Cl`, the result in assay [1] and in assay [5] was inactive. Also, the Potency entry in assay [2], in [3], in assay [4], in assay [6], in assay [7] and in assay [8] was “inactive” in each case.
In the case of `CCOP(=O)(NC(C)C)Oc1ccc(SC)c(C)c1` (centres undefined), the call in assay [1] and in assay [5] was inactive. Also, the Potency entry in assay [3], in [4], in [6], in assay [7] and in assay [8] was “inactive” each time.
For the compound `O=C(O)C(Cl)Cl`, the compound was called inactive in [1] and in [5]. Further, the Potency result in assay [2], in assay [3], in assay [4], in assay [6], in [7] and in assay [8] was “inactive” in each case.
As to `O=C(O)CC[N+](=O)[O-]`, the compound was classed as inactive in assay [9] and in [10].
`C=CC(=O)NCNC(=O)C=C`: the outcome in assay [1] and in assay [5] was inactive. Besides, the Potency result in [2], in assay [3], in assay [4], in [6], in assay [7] and in assay [8] was “inactive” each time.
For the compound `Cc1cccc(C#Cc2ccccc2)n1`, the outcome in assay [10] was inactive.
On to `Cc1c(C(=O)c2cccc3ccccc23)c2cccc3c2n1[C@H](CN1CCOCC1)CO3`, for which the result in [9] and in assay [10] was inactive.
With `CS(=O)(=O)Nc1ccc([N+](=O)[O-])cc1Oc1ccccc1`, the result in assay [10] was inactive.
Take `Cn1cnc(CCN)c1`: the result in [9] and in assay [10] was inactive.
As for `C[C@@H]1O[C@H](C[N+](C)(C)C)C[C@H]1O`, the result in assay [9] and in assay [10] was inactive.
As to `CCCCc1ccc(C(=O)O)nc1`, the compound was classed as inactive in [9] and in assay [10].
Consider `CC#C[C@]1(O)CC[C@H]2[C@@H]3CCC4=CC(=O)CCC4=C3[C@H](c3ccc(N(C)C)cc3)C[C@@]21C`, for which the call in [10] was inactive.
As for `O=C(O)Cc1cnc[nH]1`, the outcome in assay [9] and in assay [10] was inactive.
Take `CC(=O)NCCc1c[nH]c2ccccc12`: the outcome in [9] and in assay [10] was inactive.
As to `NC(=NCCC[C@H](N)C(=O)O)N[N+](=O)[O-]`, the call in [9] and in assay [10] was inactive.
Consider `CCCN(CCC)[C@@H]1CCc2ccc(O)cc2C1`, for which the outcome in assay [9] and in assay [10] was inactive.
As for `O=C1CCCN1CC#CCN1CCCC1`, the outcome in assay [9] and in assay [10] was inactive.
Consider `NCCc1c[nH]c2ccccc12`, for which the result in assay [9] and in assay [10] was inactive.
With `CC(C)(Sc1ccc(CCN(CCCCC2CCCCC2)C(=O)NC2CCCCC2)cc1)C(=O)O`, the compound was called inactive in assay [10].
For `NCCc1c[nH]c2ccc(O)cc12`, the call in assay [9] and in assay [10] was inactive.
As for `CCc1c(C)[nH]c2c1C(=O)C(CN1CCOCC1)CC2` (centres undefined), the compound was classed as inactive in assay [10].
With `NCc1cc(=O)[nH]o1`, the compound was called inactive in assay [9] and in assay [10].
Turning to `NCCS`, the outcome in assay [10] was inactive.
As to `C[C@]12C[C@H](O)[C@H]3[C@@H](CCC4=CC(=O)CC[C@@]43C)[C@@H]1CC[C@@H]2C(=O)CO`, in assay [10], the compound was called inactive.
Consider `COc1ccc2c(c[n+](C)c3c4cc5c(cc4ccc23)OCO5)c1OC`, for which the outcome in assay [9] and in assay [10] was inactive.
Regarding `CNCCc1c[nH]c2ccc(O)cc12`, the result in [9] and in assay [10] was inactive.
As to `CCOC(=O)C1=C[C@@]2(CC)CCCN3CCc4c(n1c1ccccc41)[C@H]32`, the call in assay [10] was inactive.
With `c1ccc(CCCN2CCN(CCOC(c3ccccc3)c3ccccc3)CC2)cc1`, the outcome in assay [9] and in [10] was inactive.
On to `CNCCc1ccc(O)c(O)c1`, for which the call in [9] and in assay [10] was inactive.
Regarding `CCN(CC)CCNC(=O)c1ccc(NC(C)=O)cc1`, the outcome in assay [10] was inactive.
Turning to `CC(C)c1ccc2c(c1)c(SC(C)(C)C)c(CC(C)(C)C(=O)O)n2Cc1ccc(Cl)cc1`, the compound was called inactive in assay [10].
`Cc1nc(-c2ccc(-c3ccc(C(=O)N4CCc5cc6c(cc54)C4(CCN(C)CC4)CO6)cc3)c(C)c2)no1`: the call in assay [9] and in assay [10] was inactive.
As for `CC1=NN=C(c2ccc(N)cc2)c2cc3c(cc2C1)OCO3`, the call in assay [9] and in assay [10] was inactive.
Take `CC(=O)Oc1ccccc1C(=O)O`: in assay [10], the call was inactive.
For the compound `CCn1cc(C(=O)O)c(=O)c2cc3c(cc21)OCO3`, the compound was classed as inactive in assay [10].
Regarding `Cc1nccc2c1[nH]c1ccccc12`, the compound was called inactive in [9] and in [10].
Consider `C[N+](C)(C)CC(=O)O`, for which the result in assay [10] was inactive.
With `CC[C@@]1(O)C(=O)OCc2c1cc1n(c2=O)Cc2cc3ccccc3nc2-1`, the result in assay [9] and in [10] was inactive.
As to `CCN1CCc2nc(N)oc2CC1`, the call in assay [10] was inactive.
In the case of `c1ccc2sc(C3(N4CCCCC4)CCCCC3)cc2c1`, the compound was called inactive in assay [9] and in assay [10].
`C#CCOC(=O)C1=CCCN(C)C1`: the outcome in [9] and in assay [10] was inactive.
